In the supplement of paper PMC6555819:

Tests used:
Test in all cases: PBM binding z-score (relative to random genomic background probes); higher = stronger binding; sequences stand for … in GC…GCGATTGACAGCGTAGAATGAAGG
[1] = test system: PPARg:RXRa DBDmut IVT, anti-RXR (DBD mutation: RXRa K156A/R161A, NR concentration 270 nM, RXRa partner concentration 90 nM)
Method in brief: (§1)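 For binding z-scores, the reference was random background probes on custom Agilent 4×180K protein-binding microarrays. These arrays were incubated 1 h with ligand-free nuclear receptor dimers in PBS pH 7.4, 2% milk, 0.02% Triton X-100, 1 mM DTT, 0.2 mg/mL BSA and 0.4 mg/ml salmon testes DNA. Fluorescence was scanned after antibody detection of each partner (one per run) and regression-normalized.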

[2] = test system: PPARg:RXRa IVT, anti-PPARg (NR concentration 270 nM, RXRa partner concentration 90 nM)
Method in brief: as §1

[3] = test system: PPARg DBDmut:RXRa IVT, anti-PPARg (DBD mutation: PPARg1 K132A/R137A, NR concentration 270 nM, RXRa partner concentration 90 nM)
Method in brief: as §1

[4] = test system: PPARg DBDmut IVT, anti-PPARg (DBD mutation: PPARg1 K132A/R137A, NR concentration 270 nM)
Method in brief: as §1

[5] = test system: PPARg homodimer (NR concentration 180 nM)
Method in brief: as §1

[6] = test system: PXR:RXRa (NR concentration 270 nM, RXRa partner concentration 90 nM)
Method in brief: as §1

[7] = test system: PXR homodimer (NR concentration 270 nM)
Method in brief: as §1

[8] = test system: RARa:RXR (NR concentration 270 nM, RXRa partner concentration 90 nM)
Method in brief: as §1

[9] = test system: RARa homodimer (NR concentration 270 nM)
Method in brief: as §1

[10] = test system: RARb:RXRa (NR concentration 270 nM, RXRa partner concentration 90 nM)
Method in brief: as §1

Sequence | PBM binding z-score [1] | PBM binding z-score [2] | PBM binding z-score [3] | PBM binding z-score [4] | PBM binding z-score [5] | PBM binding z-score [6] | PBM binding z-score [7] | PBM binding z-score [8] | PBM binding z-score [9] | PBM binding z-score [10]
CCTTACGGGTCAAAGTTATAGCACGGGTGGTACG | 1.88 | 3.45 | 0.255 | 0.0478 | 2.1 | 3.35 | 0.317 | 4.38 | 1 | 3.7
GCTTGTAGATCAAGGTCAAGAAAGACTAAGCTAA | 2.14 | 2.87 | 0.431 | -0.296 | 1.34 | 2.63 | 0.449 | 3.08 | 0.173 | 3.5
CTCGAAAGGTCGGTTGAGGTGAGTTTACGGATAA | 1.08 | 0.924 | -0.565 | -0.36 | 0.854 | 3.83 | 0.588 | 2.16 | -0.143 | 3.09
CCAGGCAGGTGAGAAGGTAACTCAGCCTCGATTA | 0.637 | 0.291 | -1.38 | -1.33 | -0.318 | -0.256 | -0.513 | -0.0086 | -0.442 | 0.36
CAAACTAGGTCAAGAGGTCCAAGTCCGCTTCCCG | 8.55 | 8.32 | 1.57 | 0.903 | 1.86 | 1.58 | 0.285 | 2.21 | 0.1 | 4.02
ATCTCTAGGTAACAAGTTCAGCGAAAGAGAGGAC | 3.7 | 2.88 | 1.31 | 2.15 | 1.32 | 1.9 | 1.83 | 1.15 | 1.27 | 1.81
TCTATTAGTTGAAGGGCAACTGACGAGTCCGTTT | 2.25 | 0.905 | 0.468 | 0.573 | 0.905 | 0.88 | 0.479 | 1.08 | 1.44 | 1.6
TCTCGAAGGACACGAAGGTCAGAGCTTTCCAGAG | 1.58 | 1.03 | -0.558 | -0.971 | 1.64 | 1.54 | 0.219 | 2.12 | 0.163 | 3.34
CATCGGAGGACAACAGGAGGTCAGAGCTGCCAGA | 0.575 | 1.3 | -0.47 | -0.762 | 1.51 | 2.23 | 0.834 | 2.69 | 0.396 | 3.08
ATCTCTAGGTAAGACTCAGTTCAGTGATGAACGC | 1.78 | 1.28 | 1.15 | 1.33 | 1.36 | 0.974 | 1.63 | 0.24 | 0.763 | 0.357
GCTAGTTGGGCAGTAAAAGGTCACACACCGGTCG | 0.484 | 2.09 | -0.128 | -0.41 | 4.82 | 5.1 | 1.13 | 6.26 | 2.32 | 4.16
CTCGAAAGGTCGTGCTCAGGTGAGAATACCAAAC | 0.69 | 1.89 | 0.151 | 0.41 | 2.63 | 3.35 | 0.0262 | 4.6 | 0.317 | 3.93
TTACCAAGGTGAGCGGAGGTCGTTGATCCAACTC | 1.19 | 2.32 | -0.403 | -0.114 | -0.196 | 4.22 | 0.00572 | 1.51 | -1.17 | 1.92
ATACCAAGGTGATAGTGAGGTCGTTGATACTAAC | 0.454 | 1.64 | 0.276 | 0.701 | 1.01 | 3.17 | 1.94 | 2.23 | 0.553 | 1.51
TCATATCGGTAAACAGGTGAAAGTCCGTAAGTTA | 2.55 | 2.3 | 0.278 | 0.853 | 0.999 | 0.657 | 0.286 | 0.933 | 1.19 | 0.764
AGTCAAAGTTCGCTAGGTAACGTAAGATTCAGCT | 0.109 | 1.13 | 0.0923 | 0.244 | 0.129 | 0.563 | 0.141 | 0.661 | 0.175 | 2
TCTCGGAGGACACGAAGGTCAGAGCCTTCCAGAG | 1.3 | 0.917 | -1.24 | -1.76 | 1.08 | 2.11 | 0.864 | 2.36 | 0.0341 | 3.33
CCTAGTTGGTCAGGAGGTAACACACCGGATATGA | 0.719 | 1.36 | 0.594 | 0.266 | 1.37 | 0.0397 | 0.446 | 0.422 | 1.49 | 0.781
ATCTCTAGGTACGACTCAGTTCAGTGAAGAACGC | 0.59 | 0.456 | 0.443 | 1.02 | 0.793 | 1.4 | 1.82 | 0.363 | 1.28 | 0.504

Sequence | PBM binding z-score [1] | PBM binding z-score [2] | PBM binding z-score [3] | PBM binding z-score [4] | PBM binding z-score [5] | PBM binding z-score [6] | PBM binding z-score [7] | PBM binding z-score [8] | PBM binding z-score [9] | PBM binding z-score [10]
ATCGAAAGGTCGAGATGAGTATAGAGAAAGGGAA | -0.278 | 1.33 | 1.47 | 1.2 | 1.05 | 2.02 | 0.117 | 2.52 | 0.436 | 3.66
CGAACTAGGTCATTGACAGGACATTGAATAGTAA | 8.1 | 8.23 | 1.94 | 1.62 | 1.29 | 2.35 | 0.404 | 2.06 | 0.367 | 3.52
CCTAGCAGGCCAGGGCCACTCAAGCATTTCGCTT | -0.0979 | -0.384 | -1.54 | -0.795 | -0.711 | -1.11 | -0.775 | -0.903 | -0.897 | 0.21
CCGACTGGTGCATAAGGTTACCATAAGCCAGCCC | -0.572 | -0.302 | -0.529 | -1.4 | 0.502 | 0.475 | -0.018 | 1.18 | 0.243 | 0.928
CATACAGGGTCAGGTAGGCCAGAGTAGGGACGGC | 0.321 | 2.48 | 0.416 | 0.457 | 1.75 | 2.23 | 0.241 | 3.46 | 0.612 | 3.73
TAGCCTAGGTCAGATCGGGCCAGCATACGCTATA | 0.377 | 1.4 | -0.988 | -0.801 | 0.0554 | 0.945 | -0.628 | 1.3 | -0.92 | 3.09
AGAACGAGGGCACGCTGAATTGATAGCAGAGTAG | 4.42 | 4.08 | 0.656 | 0.0574 | -0.00941 | 0.266 | -0.373 | 0.746 | -0.442 | 2.5
CCTAGTTGGTCCAGGTCACACACGCTATAGGTAC | 1.21 | 2.28 | 0.272 | 0.266 | 2.22 | 2.34 | 1.6 | 2.66 | 1.7 | 2.59
CATACAGGGTCAGCTAGGCAAGAGTAGGGACGGC | 0.883 | 2.27 | 0.128 | 0.564 | 1.62 | 1.97 | -0.336 | 2.62 | 0.47 | 3.91
ACAGACAGGTGATGAAGGTAACACAGGCTATCAT | 0.127 | 0.744 | 0.824 | 0.414 | 0.26 | -0.00388 | 0.386 | 0.0316 | 0.746 | 0.493
GCTTGTAGATCAAGGTAAAGAAAGACTAAGCTAA | 0.905 | 0.644 | -0.0923 | 0.000518 | -0.791 | -0.53 | -0.448 | 0.178 | -0.716 | -0.161
ATCTCTAGTTAACCAAGTTCAGTGAATGCCGAAC | -0.131 | 0.461 | 0.59 | 1.22 | 1 | 2.1 | 3 | 0.723 | 1.21 | 0.932
ATATGTAGGTTAAGGGTCATTCACGTTGGTTCGC | 7.26 | 8.08 | 3.39 | 2.65 | 4.43 | 4.79 | 0.957 | 5.91 | 1.47 | 3.54
GCTATTAGATGAAAGGGCAACCGAATGATTCTCG | 0.363 | 1.35 | 0.246 | 0.212 | 0.834 | 0.424 | -0.122 | 0.795 | 0.15 | 1.94
CCTTACGGGTCACGAGGTTATAGCGCGACGAGCG | 3.89 | 5.36 | 1.53 | 2.01 | 3.21 | 4.57 | 0.486 | 6.3 | 1.06 | 4.56
GCTGCTAGGTCACGTTGGTCAGCTAACGGGTACG | 5.22 | 4.99 | 0.1 | -0.257 | 1.72 | 1.74 | -0.356 | 2.81 | -0.306 | 4.18
ATATGTAGGTTAGCTGGGGTCGTTCAGACTAGGC | 6.38 | 6.16 | 1.24 | 1.41 | 0.751 | 4.69 | 1.3 | 2.76 | 0.512 | 1.51
CCTCGTTGGTCAAGGTCACACACGCTATAGGTAC | 1.3 | 2.58 | 1.08 | -0.102 | 3.26 | 4.25 | 1.82 | 4.63 | 2.69 | 4.18
GCTGCTAGGTAAACTGATGGTCAGCTAAAGCTCG | 0.994 | 0.0303 | -1.25 | -0.794 | -1.08 | -0.636 | -0.67 | -0.68 | -1.2 | -0.155
